Laboratory results from the supplement of paper PMC6555819.

How the values were obtained:
Assay in all cases: PBM binding z-score (relative to random genomic background probes); higher = stronger binding; sequences stand for … in GC…GCGATTGACAGCGTAGAATGAAGG
[1] = system: PPARg:RXRa DBDmut IVT, anti-RXR (DBD mutation: RXRa K156A/R161A, NR concentration 270 nM, RXRa partner concentration 90 nM)
Summary of the method: (§1)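 Ligand-free nuclear receptor dimers were bound for 1 h to custom Agilent 4×180K protein-binding microarrays. Detection used antibodies against each partner (one per run). Binding z-scores rest on regression-normalized fluorescence, with random background probes as the reference.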

[2] = system: PPARg:RXRa IVT, anti-PPARg (NR concentration 270 nM, RXRa partner concentration 90 nM)
Summary of the method: as §1

[3] = system: PPARg DBDmut:RXRa IVT, anti-PPARg (DBD mutation: PPARg1 K132A/R137A, NR concentration 270 nM, RXRa partner concentration 90 nM)
Summary of the method: as §1

[4] = system: PPARg DBDmut IVT, anti-PPARg (DBD mutation: PPARg1 K132A/R137A, NR concentration 270 nM)
Summary of the method: as §1

[5] = system: PPARg homodimer (NR concentration 180 nM)
Summary of the method: as §1

[6] = system: PXR:RXRa (NR concentration 270 nM, RXRa partner concentration 90 nM)
Summary of the method: as §1

[7] = system: PXR homodimer (NR concentration 270 nM)
Summary of the method: as §1

[8] = system: RARa:RXR (NR concentration 270 nM, RXRa partner concentration 90 nM)
Summary of the method: as §1

[9] = system: RARa homodimer (NR concentration 270 nM)
Summary of the method: as §1

[10] = system: RARb:RXRa (NR concentration 270 nM, RXRa partner concentration 90 nM)
Summary of the method: as §1

Sequence	PBM binding z-score [1]	PBM binding z-score [2]	PBM binding z-score [3]	PBM binding z-score [4]	PBM binding z-score [5]	PBM binding z-score [6]	PBM binding z-score [7]	PBM binding z-score [8]	PBM binding z-score [9]	PBM binding z-score [10]
ACAGACAGGTGAGTGAAGGTAAATCAGCTGGACG	0.437	0.547	-0.117	0.0853	0.0194	-0.359	-0.168	0.0806	-0.397	0.388
GCGACTGGGGCATGAGCAGGTTACCATAACTTAA	3.82	3.4	-0.58	-0.475	0.287	0.134	-0.328	0.416	-0.578	0.781
ACTATTAGTTGACTTAGGTCAACCGATACGACGC	0.95	1.72	1.38	1.44	2.81	2.2	1.29	2.59	1.55	2.73
TCTGCTAGGTCAGTGGGTCAGCTAACGAGCTGCC	4.42	5.76	0.364	-0.282	1.24	0.857	-0.958	2.11	-0.00938	3.77
TAGCCTAGGTCATTAGGCCAGTATAGTACGCATC	2.12	3.88	0.301	-0.52	1.19	0.87	-0.114	1.79	0.0486	3.24
CCTTACGGGTCACGCCAGGTTATAGCATCGGAGT	3.85	4.83	0.182	0.0773	2.19	5.46	0.316	4.98	1.14	4.35
ATATGTAGGCTAGCTGGGGTCATTCAGACTAGGC	4.55	3.66	1.11	0.266	1.81	5.32	2.19	5.28	0.344	2.28
ATATGTAGGTTAAGGGTCATTGAGGTTGGTTCGC	7.14	7.77	2.89	2.08	3.71	5.1	4.17	5.84	2.44	3.7
CCGACTGGGGCAAATGTTACCATACTCAGTACGA	4.63	3.74	0.00418	0.212	0.439	-0.402	-0.187	-0.273	-0.109	0.683
AGTCAAAGTTCACAAGGTAACGTAAGATTCAGCT	0.681	3.67	1.19	0.956	3.05	4.78	2.84	4.51	2.08	4.82
ATCTCTATGTAAGACTCAGTTCAGTGAAGAACGC	-0.194	-0.197	0.298	1.3	0.674	0.52	1.01	0.0686	0.753	0.0321
TCTGCTAGGTCAACGAAGGTCAGCTAATCTGCTA	4.15	4.53	0.834	0.313	3.51	5.64	0.241	4.51	0.797	4.95
CATACAGGGTCAGCTAGGCCAGAGCAGGGACGGC	0.983	2.45	0.782	0.361	1.29	2.04	0.078	2.84	0.253	4.15
TCTTGTAGATCAATGGAGGTTAAGAAAGTGCGCT	2.04	1.57	0.0784	1.12	-0.199	2.58	0.0457	1.16	0.49	0.504
TCATATAGGTAATACTGGTGAAAGTCGGCATCTA	3.8	2.46	1.36	0.717	0.814	0.689	-0.083	0.73	0.536	0.451
AATACAAGGTCACTAGGCCAGAGTAGGTACGAAT	4.85	6.56	2.9	1.98	3.01	3.63	0.919	4.05	1.19	5.31
ATATGTTGGTTAAGGGTCATTCAGGTTGGTTCGC	1.61	3.8	1.51	1.87	4.23	5.21	3.35	4.73	3.39	3.39
CGAAATAGGTCAAGGACAGTGAATCTCCGCACGC	7.8	7.31	2.5	0.573	3.31	2.69	0.113	3.82	1.59	4.51
TCATATAGGTAAAAGGTGAAAGTAGGTGTGGTAA	5.54	5.11	1.51	2.06	2.38	2.11	0.728	3.45	2.24	2.06
GATACATGGTCAAGGCCAGAGTACGCGTATTGAT	0.0376	0.621	-0.439	0.11	-0.243	-0.158	-0.13	-0.204	-0.125	1.25
ATATGTAGGTTAGCTGGGGTCATTCATACTAGGC	6.88	6.57	2.9	2.72	3.41	6.71	4.4	6.18	2.13	3.28
TGTCACAGTTCAAAGGTAACGTAAGTATCCACAC	0.227	2.78	1.49	1.01	0.48	3.67	0.969	4.07	-0.272	2.88
CCTTACGGTTCACGAGGTTATAGCACGACGAGCG	0.19	0.535	0.19	0.414	1.45	3.2	1.29	3.8	1.36	1.99
